# Experimental data as given in paper doi:10.1101/2024.03.05.583629.
# Molecular target: pT7_6His-AlfaTag-HOXD13 (human, UniProt P35453 263-343)
# Assay: PADIT-seq
# Conditions: dsDNA, one strand shown
# Sequence of pT7_6His-AlfaTag-HOXD13 (P35453 263-343): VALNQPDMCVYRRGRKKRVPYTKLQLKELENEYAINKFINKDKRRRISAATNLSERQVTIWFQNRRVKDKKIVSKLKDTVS
row,Sequence,binding signal
1,CTCGAGGATATCAAGATCTGGCCTCGGCCTTTTATTAGGAACCTCTAGCTAGCCGACTCACTATAGGGATAATCGCCCTGAGCAAAGACC,3.32 ± 0.0849 log2FC
2,CTCGAGGATATCAAGATCTGGCCTCGGCGTGCTAAAAGGAACCTCTAGCTAGCCGACTCACTATAGGGATAATCGCCCTGAGCAAAGACC,-0.142 ± 0.0902 log2FC
3,CTCGAGGATATCAAGATCTGGCCTCGGCCGCTAACGCGGAACCTCTAGCTAGCCGACTCACTATAGGGATAATCGCCCTGAGCAAAGACC,-0.899 ± 0.132 log2FC
4,CTCGAGGATATCAAGATCTGGCCTCGGCGTTTTAGACGGAACCTCTAGCTAGCCGACTCACTATAGGGATAATCGCCCTGAGCAAAGACC,-0.509 ± 0.117 log2FC
5,CTCGAGGATATCAAGATCTGGCCTCGGCATTTTAACTGGAACCTCTAGCTAGCCGACTCACTATAGGGATAATCGCCCTGAGCAAAGACC,1.48 ± 0.0833 log2FC
6,CTCGAGGATATCAAGATCTGGCCTCGGCTTTTTACATGGAACCTCTAGCTAGCCGACTCACTATAGGGATAATCGCCCTGAGCAAAGACC,2.12 ± 0.0858 log2FC
7,CTCGAGGATATCAAGATCTGGCCTCGGCGTTTTAATAGGAACCTCTAGCTAGCCGACTCACTATAGGGATAATCGCCCTGAGCAAAGACC,2.63 ± 0.0918 log2FC
8,CTCGAGGATATCAAGATCTGGCCTCGGCTTTTTACACGGAACCTCTAGCTAGCCGACTCACTATAGGGATAATCGCCCTGAGCAAAGACC,2.25 ± 0.079 log2FC
9,CTCGAGGATATCAAGATCTGGCCTCGGCTTTTTAACGGGAACCTCTAGCTAGCCGACTCACTATAGGGATAATCGCCCTGAGCAAAGACC,1.89 ± 0.0968 log2FC
10,CTCGAGGATATCAAGATCTGGCCTCGGCTTTTTAAACGGAACCTCTAGCTAGCCGACTCACTATAGGGATAATCGCCCTGAGCAAAGACC,1.28 ± 0.101 log2FC
11,CTCGAGGATATCAAGATCTGGCCTCGGCTTTTTAGCGGGAACCTCTAGCTAGCCGACTCACTATAGGGATAATCGCCCTGAGCAAAGACC,-0.0861 ± 0.121 log2FC
12,CTCGAGGATATCAAGATCTGGCCTCGGCGTTTTACATGGAACCTCTAGCTAGCCGACTCACTATAGGGATAATCGCCCTGAGCAAAGACC,2.03 ± 0.0856 log2FC
13,CTCGAGGATATCAAGATCTGGCCTCGGCCGCCCAGCCGGAACCTCTAGCTAGCCGACTCACTATAGGGATAATCGCCCTGAGCAAAGACC,-0.832 ± 0.147 log2FC
14,CTCGAGGATATCAAGATCTGGCCTCGGCTTTTTAGGAGGAACCTCTAGCTAGCCGACTCACTATAGGGATAATCGCCCTGAGCAAAGACC,1.41 ± 0.0944 log2FC
15,CTCGAGGATATCAAGATCTGGCCTCGGCTCGTTAAAAGGAACCTCTAGCTAGCCGACTCACTATAGGGATAATCGCCCTGAGCAAAGACC,3.05 ± 0.0768 log2FC
16,CTCGAGGATATCAAGATCTGGCCTCGGCAAAGTAAAAGGAACCTCTAGCTAGCCGACTCACTATAGGGATAATCGCCCTGAGCAAAGACC,0.197 ± 0.0829 log2FC
17,CTCGAGGATATCAAGATCTGGCCTCGGCGCGGGAGCGGGAACCTCTAGCTAGCCGACTCACTATAGGGATAATCGCCCTGAGCAAAGACC,-0.635 ± 0.137 log2FC
18,CTCGAGGATATCAAGATCTGGCCTCGGCTATCCACGCGGAACCTCTAGCTAGCCGACTCACTATAGGGATAATCGCCCTGAGCAAAGACC,-1.03 ± 0.113 log2FC
19,CTCGAGGATATCAAGATCTGGCCTCGGCATGTTAAAAGGAACCTCTAGCTAGCCGACTCACTATAGGGATAATCGCCCTGAGCAAAGACC,1.48 ± 0.0814 log2FC
20,CTCGAGGATATCAAGATCTGGCCTCGGCAACGTAAAAGGAACCTCTAGCTAGCCGACTCACTATAGGGATAATCGCCCTGAGCAAAGACC,0.751 ± 0.0928 log2FC
21,CTCGAGGATATCAAGATCTGGCCTCGGCATTTTAACGGGAACCTCTAGCTAGCCGACTCACTATAGGGATAATCGCCCTGAGCAAAGACC,1.87 ± 0.0803 log2FC
22,CTCGAGGATATCAAGATCTGGCCTCGGCCTAGTAAAAGGAACCTCTAGCTAGCCGACTCACTATAGGGATAATCGCCCTGAGCAAAGACC,2.42 ± 0.0781 log2FC
23,CTCGAGGATATCAAGATCTGGCCTCGGCATTCTAAAAGGAACCTCTAGCTAGCCGACTCACTATAGGGATAATCGCCCTGAGCAAAGACC,-0.358 ± 0.0968 log2FC
24,CTCGAGGATATCAAGATCTGGCCTCGGCTGCGTAAAAGGAACCTCTAGCTAGCCGACTCACTATAGGGATAATCGCCCTGAGCAAAGACC,1.22 ± 0.0881 log2FC
25,CTCGAGGATATCAAGATCTGGCCTCGGCGACCTAAAAGGAACCTCTAGCTAGCCGACTCACTATAGGGATAATCGCCCTGAGCAAAGACC,-0.787 ± 0.0956 log2FC
26,CTCGAGGATATCAAGATCTGGCCTCGGCTGTTTAAAAGGAACCTCTAGCTAGCCGACTCACTATAGGGATAATCGCCCTGAGCAAAGACC,1.97 ± 0.0666 log2FC
